Results on six compounds are retold here after PubChem BioAssay AID485276 (Southern Research Specialized Biocontainment Screening …, 2010).

Each structure is given as a SMILES string. Results with a measured potency or affinity are listed apart. Unmarked numbers belong to inactive results. No rule for the calls is given here.

The experiment can be described thus: SV40 cytopathic effect inhibition and cytotoxicity, confirmation, BSC cells, set 3 (AID 485276). The following applies: series mostly up to 200 µM; CPE inhibition: at the top concentration.
In the case of `Oc1ccc(Oc2ccc(O)cc2)cc1`, the “CPE inhibition” value is 0%. As for `Oc1c(Cl)cc(Cl)cc1Sc1cc(Cl)cc(Cl)c1O`, the figure is 0%; as for `Oc1ccc(C2(c3ccc(O)cc3)CC2)cc1`, 37.4%; as for `CC(C)(c1ccccc1)n1nnc(-c2ccccc2)n1`, 0%. As for `Oc1ccc(Cl)cc1Cc1cc(Cl)ccc1O`, the figure is 0%; as for `CC(C)(c1ccc(O)cc1)c1ccc(Cl)cc1`, 0%.
